For 8 molecules, outcome and AC50 results are on record in PubChem BioAssay (EPA / NIEHS).

SMILES strings stand for the structures. Calls of active or inactive are those of the source. The calls were made as follows: active = hit-call score of the fitted dose curve at least 0.9, where 1 is the maximum; inactive = score below 0.9.

Assay [1] in a line: ATG_ISRE_CIS: Attagene CIS-FACTORIAL HepG2 Assay for human Interferon Regulatory Factor 1 (IRF1) binding to an Interferon-Stimulated Response Element (ISRE) (AID 2282948). The settings on record: HepG2 ISRE cis-reporter (Attagene), mRNA transcription readout; actives raise or lower the signal. The essentials: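 Multiplexed mRNA reporter readout in human liver HepG2 cells: cis-element-driven reporters transfected, compound added for 24 h, transcripts amplified, fluorescently labelled and sized by capillary electrophoresis; curve fitting bidirectional against DMSO.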

A short description of assay [2]: ATG_M_32_CIS: Attagene CIS-FACTORIAL HepG2 Assay for M32 Transcription Factor (Internal Marker) (AID 2282949).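 Also: background control marker of the multiplexed CIS panel rather than a real target.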 Particulars: HepG2 Attagene cis-factorial M32 reporter, mRNA; actives raise or lower the signal. An outline of the steps: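 HepG2 transfectants (cis-regulated reporter transcription units) dosed 24 h. Reporter mRNA by RT-PCR plus CE, analysed as gain or loss relative to DMSO.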

Assay [3] in a line: ATG_M_06_CIS: Attagene CIS-FACTORIAL HepG2 Assay for M06 Transcription Factor (Internal Marker) (AID 2282950). Particulars: HepG2 Attagene CIS-FACTORIAL M06 internal marker reporter; actives raise or lower the signal. The essentials: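 Serves as a background control readout. Transfected HepG2 exposed to compounds for 24 h, then reporter transcripts quantified by fluorescent RT-PCR and capillary electrophoresis. Both directions fitted against DMSO baseline.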

Assay [4] deals with Hypoxia-inducible factor 1-alpha (Homo sapiens) (UniProt Q16665). As to the kind of experiment: ATG_HIF1a_CIS: Attagene CIS-FACTORIAL HepG2 Assay for human Hypoxia Inducible Factor 1 (HIF1A) (AID 2282951). The settings on record: HepG2 Attagene cis-factorial HIF1a reporter transcription; actives raise or lower the signal. The essentials:
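Dosed 24 h, transfected HepG2 cells yielded total RNA whose reporter transcripts were RT-PCR-amplified and sized by capillary electrophoresis using fluorescent labelling; DMSO defined baseline, with gain and loss of signal both fitted.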

Assay [5] deals with Hepatocyte nuclear factor 6 (Homo sapiens) (UniProt Q9UBC0). Kind of assay: ATG_HNF6_CIS: Attagene CIS-FACTORIAL HepG2 Assay for human Hepatocyte Nuclear Factor 6 (HNF6) (AID 2282952). Particulars: HepG2 Attagene cis-factorial HNF6 reporter transcription; actives raise or lower the signal. The essentials: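 Readout: fluorescent reporter-transcript fragments resolved by capillary electrophoresis after RT-PCR, reflecting endogenous factor activity in transfected HepG2. Exposure 24 h. Gain or loss of signal fitted bidirectionally against DMSO.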

Assay [6] in a line: ATG_MRE_CIS: Attagene CIS-FACTORIAL HepG2 Assay for human Metal Responsive Element (MRE) (AID 2282954). The settings on record: HepG2 MRE cis-reporter transcription, Attagene multiplex; actives raise or lower the signal. The essentials:
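Cells were transfected with cis-promoter reporter transcription units, then dosed for 24 h. RNA was reverse-transcribed, amplified, fluorescently labelled and resolved by capillary electrophoresis, and activity was fitted in both directions relative to DMSO.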

Assay [7] has as its target Paired box protein Pax-6 (Homo sapiens) (UniProt P26367). Kind of assay: ATG_Pax6_CIS: Attagene CIS-FACTORIAL HepG2 Assay for human Paired Box 6 (PAX6) (AID 2282956). Particulars: HepG2 CIS-FACTORIAL PAX6 reporter transcription, RNA readout; actives raise or lower the signal. The essentials: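 Fluorescent RT-PCR products separated by capillary electrophoresis report PAX6-linked promoter mRNA in HepG2 cells 24 h post-dose. Curves fitted bidirectionally, DMSO as negative control.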

The nature of assay [8]: ATG_PXRE_CIS: Attagene CIS-FACTORIAL HepG2 Assay for human Pregnane X Receptor Element (PXRE) (AID 2282957). Particulars: HepG2 Attagene CIS-FACTORIAL PXRE reporter, mRNA; actives raise or lower the signal. The essentials:
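Read-out: fluorescence of reporter-specific RT-PCR products resolved by capillary electrophoresis, fitted bidirectionally relative to DMSO. Human HepG2 liver cells carried transfected cis-promoter reporter units and were exposed to chemicals for 24 h.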

Assay [9] can be described thus: ATG_PPRE_CIS: Attagene CIS-FACTORIAL HepG2 Assay for human Peroxisome Proliferator-activated Response Element (PPRE) (AID 2282958). Particulars: HepG2 PPRE cis-element reporter, Attagene transcription factor profiling; actives raise or lower the signal. An outline of the steps: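 Measured endpoint: PPRE-controlled reporter mRNA, detected by RT-PCR and capillary electrophoresis fluorescence, from transiently transfected HepG2 cells 24 h after dosing. Curves fitted in both directions using DMSO baseline.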

A short description of assay [10]: ATG_RORE_CIS: Attagene CIS-FACTORIAL HepG2 Assay for human RAR-related Orphan Receptor Element (RORE) (AID 2282959). Particulars: HepG2 Attagene cis-factorial RORE reporter, mRNA; actives raise or lower the signal. An outline of the steps: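 Transiently transfected HepG2 reporter cells were treated 24 h. Reporter transcripts were detected by RT-PCR and capillary electrophoresis, with bidirectional fitting against DMSO.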

Assay [11] can be described thus: ATG_Sox_CIS: Attagene CIS-FACTORIAL HepG2 Assay for human SRY-box transcription factor (SOX) (AID 2282960). Particulars: HepG2 Attagene cis-factorial SOX reporter, mRNA; actives raise or lower the signal. An outline of the steps: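 Gain- or loss-of-signal endpoint, fitted bidirectionally with DMSO as negative control. Based on reporter mRNA from transfected HepG2 cells harvested 24 h post-treatment and quantified via RT-PCR and capillary electrophoresis.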

The target of assay [12] is Transcription factor Sp1 (Homo sapiens) (UniProt P08047). Kind of assay: ATG_Sp1_CIS: Attagene CIS-FACTORIAL HepG2 Assay for human Specificity Protein 1 (Sp1) (AID 2282961). The settings on record: HepG2 Sp1 cis-reporter transcription, actives raise or lower the signal. The essentials: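 Endpoint reflects endogenous Sp1 transcriptional activity, not an exogenous fusion protein: HepG2 cells with transfected cis-regulated reporters, 24 h dosing, RT-PCR/capillary electrophoresis mRNA read-out, DMSO-normalised bidirectional fit.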

The nature of assay [13]: ATG_SREBP_CIS: Attagene CIS-FACTORIAL HepG2 Assay for human Sterol Regulatory Element Binding (SREBP) (AID 2282962). The settings on record: HepG2 Attagene cis-factorial SREBP reporter, mRNA; actives raise or lower the signal. An outline of the steps: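 Endogenous factor activity is measured in HepG2 through multiplexed reporter units under cis-element control. Following a 24 h incubation, reporter transcripts are reverse-transcribed, PCR-amplified and sized by capillary electrophoresis; activity is fitted in both directions relative to DMSO.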

The target in assay [14] is Signal transducer and activator of transcription 3 (Homo sapiens) (UniProt P40763). As to the kind of experiment: ATG_STAT3_CIS: Attagene CIS-FACTORIAL HepG2 Assay for human Signal Transducer and Activator of Transcription 3 (STAT3) (AID 2282963). Particulars: HepG2, Attagene cis-factorial STAT3 reporter transcription; actives raise or lower the signal. The essentials:
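HepG2, MRTU-transfected, 24 h dosing. RNA → RT → PCR → FAM label → HpaI → CE. Bidirectional fit vs DMSO.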

A short description of assay [15]: ATG_TA_CIS: Attagene CIS-FACTORIAL HepG2 Assay for human TA Basal Promoter (AID 2282964). The settings on record: HepG2 Attagene CIS-factorial TA basal promoter reporter; actives raise or lower the signal. An outline of the steps:
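Background-control readout: TA basal promoter reporter mRNA, fitted in both directions relative to DMSO. Measured by RT-PCR and capillary electrophoresis 24 hours after treating HepG2 human liver cells transiently carrying multiplexed cis-regulated reporter constructs.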

Assay [16] has as its target Heat shock factor protein 1 (Homo sapiens) (UniProt Q00613). As to the kind of experiment: ATG_HSE_CIS: Attagene CIS-FACTORIAL HepG2 Assay for human Heat Shock Transcription Factor 1 (HSE) (AID 2282953). Particulars: HepG2 HSE cis-reporter, Attagene RNA transcription; actives raise or lower the signal. An outline of the steps: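 Endogenous transcription factor activity in transiently transfected HepG2, read as reporter mRNA by RT-PCR with fluorescent capillary electrophoresis after 24 h. Gain or loss of signal fitted versus DMSO baseline.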

The nature of assay [17]: ATG_TCF_b_cat_CIS: Attagene CIS-FACTORIAL HepG2 Assay for human T-Cell-Factor with beta-catenin (TCF/b-cat) (AID 2282965). The settings on record: HepG2 TCF/beta-catenin cis-reporter transcription, actives raise or lower the signal. An outline of the steps:
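Using capillary electrophoresis as the read-out, labelled reporter cDNA fragments from transiently transfected HepG2 were sized and quantified. Exposure lasted 24 hours; activity in either direction was referenced to DMSO.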

Assay [18] in a line: ATG_PBREM_CIS: Attagene CIS-FACTORIAL HepG2 Assay for human Phenobarbital-responsive Enhancer Module (PBREM) (AID 2282955). The settings on record: HepG2 PBREM cis-reporter, Attagene multiplexed transcription; actives raise or lower the signal. An outline of the steps: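 Transfected liver-derived HepG2 cells exposed 24 h; PBREM reporter transcript quantified via RT-PCR and capillary electrophoresis, with activity in either direction referenced to DMSO.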

Transcription factor Sp1 (Homo sapiens), sequence (P08047 whole entry, looked up, the tested form may be a part): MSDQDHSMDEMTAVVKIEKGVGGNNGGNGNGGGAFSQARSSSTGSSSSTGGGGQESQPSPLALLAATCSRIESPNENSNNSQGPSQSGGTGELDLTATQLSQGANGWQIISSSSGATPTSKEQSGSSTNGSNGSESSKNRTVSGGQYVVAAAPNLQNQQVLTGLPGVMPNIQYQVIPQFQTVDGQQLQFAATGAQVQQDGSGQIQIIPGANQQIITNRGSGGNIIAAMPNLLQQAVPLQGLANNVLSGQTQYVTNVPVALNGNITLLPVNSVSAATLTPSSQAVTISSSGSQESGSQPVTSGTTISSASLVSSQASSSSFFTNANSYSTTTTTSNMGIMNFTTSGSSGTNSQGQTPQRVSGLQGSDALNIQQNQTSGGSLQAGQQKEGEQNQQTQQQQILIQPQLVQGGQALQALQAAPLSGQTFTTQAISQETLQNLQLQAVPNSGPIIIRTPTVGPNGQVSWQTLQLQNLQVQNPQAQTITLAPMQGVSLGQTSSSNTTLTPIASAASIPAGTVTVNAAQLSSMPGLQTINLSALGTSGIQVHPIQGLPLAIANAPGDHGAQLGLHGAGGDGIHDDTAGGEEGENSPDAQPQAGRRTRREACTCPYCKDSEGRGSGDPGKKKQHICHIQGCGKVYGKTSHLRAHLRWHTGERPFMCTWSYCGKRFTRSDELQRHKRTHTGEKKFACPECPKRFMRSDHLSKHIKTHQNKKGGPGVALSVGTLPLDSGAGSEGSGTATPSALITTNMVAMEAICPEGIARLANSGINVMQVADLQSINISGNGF
Hepatocyte nuclear factor 6 (Homo sapiens), sequence (Q9UBC0 whole entry, looked up, the tested form may be a part): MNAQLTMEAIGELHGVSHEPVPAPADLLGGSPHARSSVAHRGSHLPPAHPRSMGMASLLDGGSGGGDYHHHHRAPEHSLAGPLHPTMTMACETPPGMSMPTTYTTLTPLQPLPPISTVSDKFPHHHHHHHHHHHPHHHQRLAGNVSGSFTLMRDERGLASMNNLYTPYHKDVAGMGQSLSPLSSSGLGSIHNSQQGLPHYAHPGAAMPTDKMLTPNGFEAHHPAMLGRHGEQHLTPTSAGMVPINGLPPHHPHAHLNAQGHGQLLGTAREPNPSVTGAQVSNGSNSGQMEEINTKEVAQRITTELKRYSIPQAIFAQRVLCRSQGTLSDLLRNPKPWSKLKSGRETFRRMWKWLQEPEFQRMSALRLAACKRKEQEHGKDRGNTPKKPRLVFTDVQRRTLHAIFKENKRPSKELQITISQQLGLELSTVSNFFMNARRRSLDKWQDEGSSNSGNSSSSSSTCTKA
Signal transducer and activator of transcription 3 (Homo sapiens), sequence (P40763 whole entry, looked up): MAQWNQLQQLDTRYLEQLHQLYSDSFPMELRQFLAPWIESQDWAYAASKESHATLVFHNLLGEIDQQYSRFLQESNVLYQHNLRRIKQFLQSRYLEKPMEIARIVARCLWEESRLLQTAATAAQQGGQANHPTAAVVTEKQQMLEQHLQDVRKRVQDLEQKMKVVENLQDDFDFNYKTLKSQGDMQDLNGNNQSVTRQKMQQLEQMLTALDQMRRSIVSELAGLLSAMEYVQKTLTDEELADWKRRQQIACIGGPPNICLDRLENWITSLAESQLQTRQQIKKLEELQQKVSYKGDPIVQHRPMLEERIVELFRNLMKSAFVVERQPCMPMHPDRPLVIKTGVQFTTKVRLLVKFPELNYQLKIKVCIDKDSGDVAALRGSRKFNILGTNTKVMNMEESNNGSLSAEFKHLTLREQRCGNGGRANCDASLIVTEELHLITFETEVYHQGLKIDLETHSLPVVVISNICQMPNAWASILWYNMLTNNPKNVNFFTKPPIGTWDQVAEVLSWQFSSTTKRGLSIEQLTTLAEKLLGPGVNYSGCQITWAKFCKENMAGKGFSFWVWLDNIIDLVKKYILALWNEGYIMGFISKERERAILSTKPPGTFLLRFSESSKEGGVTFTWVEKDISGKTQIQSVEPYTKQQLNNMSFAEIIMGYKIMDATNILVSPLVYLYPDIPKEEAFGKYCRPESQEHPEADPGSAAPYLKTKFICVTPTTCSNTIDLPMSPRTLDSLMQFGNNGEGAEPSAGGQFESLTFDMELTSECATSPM
Hypoxia-inducible factor 1-alpha (Homo sapiens), sequence (Q16665 whole entry, looked up): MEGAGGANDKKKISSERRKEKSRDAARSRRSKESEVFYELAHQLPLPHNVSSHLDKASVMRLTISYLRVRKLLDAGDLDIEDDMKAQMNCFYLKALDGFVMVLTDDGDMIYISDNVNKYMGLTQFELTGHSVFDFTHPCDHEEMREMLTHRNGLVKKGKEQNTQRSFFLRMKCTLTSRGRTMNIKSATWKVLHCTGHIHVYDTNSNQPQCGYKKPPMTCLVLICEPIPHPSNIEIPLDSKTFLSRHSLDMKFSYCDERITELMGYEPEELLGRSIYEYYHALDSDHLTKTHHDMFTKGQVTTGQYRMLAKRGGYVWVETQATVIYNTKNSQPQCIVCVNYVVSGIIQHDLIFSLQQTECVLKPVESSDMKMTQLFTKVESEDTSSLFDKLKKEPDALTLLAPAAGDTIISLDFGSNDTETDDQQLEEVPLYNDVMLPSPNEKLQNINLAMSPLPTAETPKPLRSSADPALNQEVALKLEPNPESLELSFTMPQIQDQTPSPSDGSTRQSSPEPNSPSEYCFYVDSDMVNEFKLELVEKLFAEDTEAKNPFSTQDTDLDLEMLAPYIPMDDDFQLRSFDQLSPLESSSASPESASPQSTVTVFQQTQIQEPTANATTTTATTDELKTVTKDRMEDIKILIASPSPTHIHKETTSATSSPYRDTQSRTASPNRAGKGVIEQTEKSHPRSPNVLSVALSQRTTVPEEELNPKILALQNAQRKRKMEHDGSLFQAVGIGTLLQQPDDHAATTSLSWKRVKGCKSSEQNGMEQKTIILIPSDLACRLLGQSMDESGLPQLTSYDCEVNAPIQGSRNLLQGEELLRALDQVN
Paired box protein Pax-6 (Homo sapiens), sequence (P26367 whole entry, looked up): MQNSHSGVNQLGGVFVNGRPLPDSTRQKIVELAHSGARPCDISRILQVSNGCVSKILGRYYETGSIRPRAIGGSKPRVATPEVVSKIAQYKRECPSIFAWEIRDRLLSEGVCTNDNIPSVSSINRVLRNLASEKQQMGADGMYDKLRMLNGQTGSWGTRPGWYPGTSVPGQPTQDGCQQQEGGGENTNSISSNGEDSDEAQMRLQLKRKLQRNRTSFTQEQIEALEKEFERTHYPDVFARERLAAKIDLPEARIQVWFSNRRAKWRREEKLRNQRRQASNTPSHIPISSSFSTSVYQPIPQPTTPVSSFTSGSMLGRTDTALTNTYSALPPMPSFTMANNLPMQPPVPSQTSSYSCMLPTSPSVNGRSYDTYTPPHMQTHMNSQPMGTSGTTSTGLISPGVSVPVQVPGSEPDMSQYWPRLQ
Heat shock factor protein 1 (Homo sapiens), sequence (Q00613 whole entry, looked up): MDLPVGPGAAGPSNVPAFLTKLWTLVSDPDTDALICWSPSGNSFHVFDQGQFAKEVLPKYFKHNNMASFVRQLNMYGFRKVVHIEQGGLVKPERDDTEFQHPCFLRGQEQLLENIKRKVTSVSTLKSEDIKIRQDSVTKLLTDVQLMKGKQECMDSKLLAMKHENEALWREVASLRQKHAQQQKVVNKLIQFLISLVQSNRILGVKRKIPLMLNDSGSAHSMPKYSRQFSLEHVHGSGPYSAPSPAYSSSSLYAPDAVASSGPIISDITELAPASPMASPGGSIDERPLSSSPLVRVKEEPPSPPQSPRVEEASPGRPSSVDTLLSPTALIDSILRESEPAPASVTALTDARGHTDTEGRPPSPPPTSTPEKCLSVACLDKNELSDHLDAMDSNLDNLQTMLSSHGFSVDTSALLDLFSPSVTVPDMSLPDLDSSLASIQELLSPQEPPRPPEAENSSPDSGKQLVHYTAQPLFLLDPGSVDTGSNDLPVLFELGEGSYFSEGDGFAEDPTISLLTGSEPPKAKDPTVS

A word on the AC50: it is the concentration giving half of the maximal activity seen. As for `O=CN1CCOCC1`, the molecule was called inactive in assay [1], in assay [2], in [3], in [5], in [6] and in assay [7]. In addition, the call in assay [8], in assay [9], in assay [10], in [11], in assay [12] and in assay [13] was inactive. The molecule was called inactive in [14] and in [15]. Further, the AC50 in assay [4] is 51.7 µM (active).

In the case of `Nc1c(S(=O)(=O)O)cc(Br)c2c1C(=O)c1ccccc1C2=O`, the outcome in assay [1], in assay [2], in assay [3], in assay [4], in assay [5] and in [16] was inactive. In addition, the outcome in assay [7], in [11], in [12], in assay [13] and in [14] was inactive. Moreover, the concentration at half-maximal activity (AC50) in assay [6] is 58 µM (active); in [8] it was 22.4 µM (active); in assay [10], 100 µM (active); in assay [15], 100 µM (active).

As to `CC(C)NCC(O)COc1ccc(CC(N)=O)cc1` (stereo unspecified), the result in assay [1], in [2], in assay [3], in assay [5], in assay [16] and in assay [6] was inactive. Besides, the call in assay [7], in assay [8], in [10], in [11], in [12] and in [13] was inactive. The call in assay [14], in assay [15] and in assay [17] was inactive.

In the case of `CC(C)CCCCCCCCCCCCCCC(=O)O`, the outcome in assay [1], in assay [2], in [4], in [5], in [16] and in [6] was inactive. Further, the result in assay [18], in [7], in assay [8], in assay [9], in [10] and in assay [11] was inactive. The result in [12], in [13], in [14], in assay [15] and in [17] was inactive.

For `O=[N+]([O-])c1cccc(Cl)c1`, the call in assay [1], in assay [3], in [4], in assay [5], in [16] and in assay [6] was inactive. In addition, the result in [7], in assay [8], in assay [9], in assay [10], in [11] and in [13] was inactive. The result in assay [14] and in [15] was inactive.

Consider `C[C@H]1C[C@@H](O)CC(C)(C)C1`, for which the molecule was classed as inactive in [1], in [2], in assay [3], in assay [4], in assay [5] and in assay [6]. Moreover, the molecule was classed as inactive in assay [7], in assay [9], in assay [10], in assay [12], in [14] and in [15]. The result in assay [17] was inactive. For the same molecule, in [8], the AC50 was 68.4 µM (active).

As for `C=C(C)C1CC=C(C)C(=O)C1` (stereo unspecified), the result in [1], in assay [2], in assay [3], in [4], in assay [5] and in assay [16] was inactive. For the same molecule, the result in assay [6], in assay [7], in [10], in assay [11], in assay [12] and in assay [13] was inactive. Besides, the molecule was called inactive in assay [14] and in assay [17]. Besides, the AC50 in [8] was 33.4 µM (active).

With `CCCCCCC(CO)CCCC` (stereo unspecified), the result in assay [1], in assay [2], in [4], in assay [5], in assay [6] and in [18] was inactive. Besides, the call in assay [7], in assay [9], in assay [10], in assay [11], in assay [12] and in assay [13] was inactive. For the same molecule, the outcome in [14], in assay [15] and in assay [17] was inactive. The AC50 in assay [8] was 33.4 µM (active).
